This is a sample that favours compounds with a hit; in the whole collection about 2% have one here.
F-actin modifier = alters cytoskeleton assembly in HUVEC cells | HUVEC TNFa F-actin phalloidin imaging, high content | inhibition, % at 2 µM | 91,000 compounds, 0.18% hits | AID 836;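 active = inhibition above the batch mean plus 3 SD and confirmed as a hit by visual image inspection, cut at about 30% in these data, passing the limit was not always enough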
TNFa cytotox = toxic to HUVEC cells under TNF alpha stimulation. HUVEC TNFalpha-stimulated, Hoechst cell count, imaging. cell count reduction, % at 2 µM. 93,000 compounds, 0.17% hits. AID 848;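 active = cell count reduction exceeding the screen mean by over 5 SD, scaled to untreated wells per plate, cut at about 78% in these data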;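 also: cells counted after 24 h of TNF alpha exposure following the 1 h pretreatment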
PLAP activator = activators of human placental alkaline phosphatase | P05187 | purified PLAP enzyme, luminescent substrate read-out; stronger effect = higher value | activation fold at 20 µM | 96,000 compounds, 1.2% hits; in the data active = activation fold above about 2
Target sequence (P05187 whole entry, looked up): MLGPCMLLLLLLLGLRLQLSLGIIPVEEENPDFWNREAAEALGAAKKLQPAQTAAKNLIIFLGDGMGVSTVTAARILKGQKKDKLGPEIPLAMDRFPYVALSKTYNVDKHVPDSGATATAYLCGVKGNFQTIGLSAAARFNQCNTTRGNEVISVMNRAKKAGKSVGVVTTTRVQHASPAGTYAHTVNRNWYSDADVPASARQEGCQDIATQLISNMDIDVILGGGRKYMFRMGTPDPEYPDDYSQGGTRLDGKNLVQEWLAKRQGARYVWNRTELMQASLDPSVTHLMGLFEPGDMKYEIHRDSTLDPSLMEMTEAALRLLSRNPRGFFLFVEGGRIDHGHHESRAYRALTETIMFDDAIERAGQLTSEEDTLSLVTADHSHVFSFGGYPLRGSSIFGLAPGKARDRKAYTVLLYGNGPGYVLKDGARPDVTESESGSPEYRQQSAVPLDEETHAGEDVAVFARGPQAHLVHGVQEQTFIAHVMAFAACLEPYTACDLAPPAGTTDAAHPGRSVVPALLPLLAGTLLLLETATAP
E-sel TNF inh = TNF alpha driven E-selectin expression inhibition; HUVEC TNFa-induced E-selectin immunofluorescence, high content; inhibition, % at 2 µM; 120,000 compounds, 0.71% hits; AID 1246;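 active = inhibition above the batch mean plus 3 SD, and confirmed as a hit on visual image review, cut at about 43% in these data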;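 also: 0% = TNF-stimulated DMSO wells and 100% = unstimulated control wells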
VCAM1 TNFa inh = reduces TNF alpha induced VCAM1 expression in HUVEC. HUVEC TNFa-induced VCAM-1 immunofluorescence, high-content imaging. inhibition, % at 2 µM. 95,000 compounds, 0.48% hits. AID 802;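 active = inhibition above the batch mean plus 3 SD, with images confirmed as a hit by eye, cut at about 37% in these data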;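 also: 0% = TNF-stimulated DMSO wells and 100% = unstimulated control wells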
* = called active by the depositor.

Results for COc1ccc(-c2nnc3sc(C4CCCCC4)nn23)cc1OC ?
F-actin modifier: -1; TNFa cytotox: -25; PLAP activator: 2.1*; VCAM1 TNFa inh: 10

Results for Cc1cccc(NC(=O)Cn2nc(C(F)(F)F)cc2C2CC2)c1 ?
F-actin modifier: 40*; TNFa cytotox: -13; PLAP activator: 0.9; E-sel TNF inh: -27; VCAM1 TNFa inh: -48

What do the screens show for `CCOC(=O)c1c(NC(C)=O)sc2c(O)cccc12`?
PLAP activator: 0.8; E-sel TNF inh: 56*

Results for CN1CCN(S(=O)(=O)c2ccc(NC(=O)c3ccc(F)cc3)cc2)CC1 ?
F-actin modifier: 4; TNFa cytotox: -21; PLAP activator: 1; E-sel TNF inh: 100*; VCAM1 TNFa inh: -16

What do the screens show for `CC(C)C(C(=O)Nc1ccc2c(c1)OCCOCCOCCOCCO2)N1C(=O)c2ccccc2C1=O` (centres undefined)?
E-sel TNF inh: -8

Results for Nc1sc(-c2ccccc2)c(Cc2ccccc2)c1C(=O)O ?
E-sel TNF inh: -3

Results for CCC(C(=O)NC(C)(C)C)N(C(=O)Cn1nnc(-c2ccccc2F)n1)c1cccc2c1CCCC2 (centres undefined) ?
F-actin modifier: 22; TNFa cytotox: -27; PLAP activator: 1.1; E-sel TNF inh: -42; VCAM1 TNFa inh: 11

Results for CCC(C)c1ccccc1NC(=O)CN1CCN(C/C=C/c2ccccc2)CC1 (centres undefined) ?
E-sel TNF inh: -25

What do the screens show for `COc1ccc(CCN(Cc2cc3cc(C)cc(C)c3nc2Cl)C(=O)C2CC2)cc1`?
F-actin modifier: 3; TNFa cytotox: -1; PLAP activator: 1; E-sel TNF inh: -6; VCAM1 TNFa inh: -4

What do the screens show for `CCCCCC(=O)N/N=C(\C)c1ccc(Cl)cc1`?
F-actin modifier: 10; TNFa cytotox: -11; PLAP activator: 1.1; E-sel TNF inh: -13; VCAM1 TNFa inh: 10

How did O=C1CCCN1CCCNc1ncnc2c1[nH]c1ccc(Cl)cc12 do in these assays?
F-actin modifier: 3; TNFa cytotox: 6; PLAP activator: 1; E-sel TNF inh: 3; VCAM1 TNFa inh: -4

Results for C=C(C)c1cccc(C(C)(C)NC(=O)N2CCCCC2CC)c1 (centres undefined) ?
F-actin modifier: 2; TNFa cytotox: 2; PLAP activator: 1.8; E-sel TNF inh: 57*; VCAM1 TNFa inh: -28

What do the screens show for `CCOC(=O)c1c(C)oc2c1c(C(c1cccnc1)N1CCN(C)CC1)c(O)c1ccccc12` (centres undefined)?
PLAP activator: 1.5

Results for Cc1ccc(N(CN2CCCC2=O)C(=O)c2ccc(OC(C)C)cc2)cc1 ?
F-actin modifier: -10; TNFa cytotox: 79*; PLAP activator: 1.6; E-sel TNF inh: 2; VCAM1 TNFa inh: 62

Results for Cc1ccc(NC(=S)NNC(=O)c2c(Cl)c(C)nn2C)cc1 ?
E-sel TNF inh: 8

Results for Cc1cc(C)nc(NC2=NCC(=O)N2c2ccccc2)n1 ?
F-actin modifier: 10; TNFa cytotox: 5; PLAP activator: 2.4*; E-sel TNF inh: 28; VCAM1 TNFa inh: 5

Results for O=C(CSc1ncn[nH]1)N1CCN(S(=O)(=O)c2ccc(Cl)cc2)CC1 ?
F-actin modifier: 11; TNFa cytotox: -18; PLAP activator: 2.1*; E-sel TNF inh: 4; VCAM1 TNFa inh: 20

What do the screens show for `COC(=O)c1ccc(Nc2cc(C)nc3ncnn23)cc1`?
F-actin modifier: -13; TNFa cytotox: -7; PLAP activator: 2.2*; E-sel TNF inh: 5; VCAM1 TNFa inh: 2

Results for O=C(OCn1ncc(Cl)c(Cl)c1=O)c1ccc(C(F)(F)F)cc1 ?
F-actin modifier: -4; TNFa cytotox: 5; PLAP activator: 1.1; E-sel TNF inh: 1; VCAM1 TNFa inh: 1

What do the screens show for `COc1cc(NC(=O)CN2CCC(C)CC2)c(C)cc1[N+](=O)[O-]`?
E-sel TNF inh: 83*

Results for CCc1nc(SCC(=O)c2cc(C)ccc2C)n[nH]1 ?
F-actin modifier: -25; TNFa cytotox: 15; PLAP activator: 2.3*; E-sel TNF inh: 10; VCAM1 TNFa inh: 21

Results for O=C(/C=C/c1cccs1)N1CCN(Cc2ccc3c(c2)OCO3)CC1 ?
E-sel TNF inh: -4

What do the screens show for `Cc1ccc(NC(=O)CSc2nc3ccccc3c(=O)n2CCCN2CCCCC2)cc1C`?
F-actin modifier: -17; TNFa cytotox: -7; PLAP activator: 2.6*; E-sel TNF inh: -11; VCAM1 TNFa inh: 13

What do the screens show for `Clc1ccccc1CSc1nc2ccncc2[nH]1`?
F-actin modifier: 21; TNFa cytotox: -20; PLAP activator: 2.7*; E-sel TNF inh: 12; VCAM1 TNFa inh: 11

What do the screens show for `Cc1ccc2c(CC(=O)N3CCN(c4ccccc4)CC3)coc2c1`?
E-sel TNF inh: -18

Assay outcomes: PubChem BioAssay, several laboratories
